According to the supplement of paper PMC9135407:
Where “and” joins values, the source holds several entries; their conditions need not be identical. Equal entries are not always repeated. Structures can show the parent of a compound that is named as a salt. Among all 5,800 compounds or so, about 620 (11%) showed activity.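 Rule for the calls: active = score above a cut-off or among the top three wells of a plate; in these data no inactive exceeds 0.85.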 For the sample, actives were picked, then their nearest neighbours and some compounds at random.

Tested on: primary human hepatic stellate cells (donor 1)
Test: scaled lipid accumulation score (0 = DMSO-like, 1 = nortriptyline-like); higher = stronger HSC inactivation (lipid re-accumulation), active = hit call of the paper
Conditions: 48 h
[1] = library stock concentration: 3.33 mM
[2] = library stock concentration: 10 mM
[3] = library stock concentration: 1 mM
[4] = library stock concentration: 100 uM
[5] = library stock concentration: 80 uM
[6] = library stock concentration: 400 uM
[7] = library stock concentration: 2 mM
[8] = library stock concentration: 6.8 mM
[9] = library stock concentration: 4.9 mM

CS(=O)(=O)c1ccc([C@H](O)[C@@H](COC(=O)CN)NC(=O)C(Cl)Cl)cc1 [Thiamphenicol glycinate]
scaled lipid accumulation score (library stock concentration: 4.8 mM): 0.01 (inactive)

O=C(O)Cn1nnc(-c2cc(N3CCC(Oc4cc(F)ccc4Br)CC3)no2)n1
scaled lipid accumulation score [1]: ≤ 0 (inactive)
scaled lipid accumulation score [2]: ≤ 0 (inactive)

CCCCC[C@H](O)/C=C/[C@@H]1[C@@H](C/C=C\CCCC(=O)N(CC)CC)[C@@H](O)C[C@H]1O [Prostaglandin F2.alpha. diethyl amide]
scaled lipid accumulation score [3]: ≤ 0 (inactive)

CCc1cccc(N(C)C(=N)Nc2cccc3ccccc23)c1.Cl
scaled lipid accumulation score [2]: 0.912 (active)

CC1CCC(C(C)C)C(O)C1 (stereo not drawn) [Menthol(-)]
scaled lipid accumulation score [2]: ≤ -0.027 (inactive)

CC1(C)CC(=O)C(C2C3=C(CC(C)(C)CC3=O)Oc3ccccc32)C(=O)C1 (stereo not given)
scaled lipid accumulation score [2]: ≤ -0.002 (inactive)

CCCCCC1OC1C/C=C\C/C=C\C/C=C\CCCC(=O)O (stereo not given)
scaled lipid accumulation score [4]: ≤ -0.021 (inactive)

CC(=O)c1cnc2ccc(-c3cc(Cl)c(O)c(Cl)c3)nc2c1N[C@H]1CC[C@H](CN(C)C)CC1.Cl
scaled lipid accumulation score [2]: 0.872 (active)

CC(=O)c1cnc2ccc(-c3cc(Cl)c(O)c(Cl)c3)nc2c1N[C@H]1CC[C@H](CN(C)C)CC1
scaled lipid accumulation score [5]: 0.258 (inactive)
scaled lipid accumulation score [6]: 0.847 (inactive)
scaled lipid accumulation score [7]: 0.765 (inactive)

CCN(CC)CCNC(C(=O)OCCC(C)C)c1ccccc1 (stereo not given)
scaled lipid accumulation score [2]: 0.521 (inactive)

Cc1ccc(C(=O)NCCCCCC(=O)Nc2ccccc2N)cc1
scaled lipid accumulation score [1]: ≤ -0.009 (inactive)
scaled lipid accumulation score [2]: 0.662 (inactive)

c1ccc2c3c([nH]c2c1)C1C2CCC(C4CCCNC42)N1CC3 (stereo not given) [Nitrarine dihydrochloride]
scaled lipid accumulation score: ≤ 0 (inactive)

CCCNC(=O)[C@H]1O[C@@H]1C(=O)N[C@H](C(=O)N1CCC[C@H]1C(=O)OC)C(C)CC (stereo not given in full)
scaled lipid accumulation score (library stock concentration: 12.6 mM): 0.868 (active)

CCOC(=O)[C@H](CCc1ccccc1)N[C@@H](C)C(=O)N1CCC[C@H]1C(=O)O [Enalapril maleate]
scaled lipid accumulation score: ≤ 0 (inactive)
scaled lipid accumulation score [2]: ≤ 0 (inactive)

CCOC(=O)[C@H](CCc1ccccc1)N[C@@H](C)C(=O)N1CCC[C@H]1C(=O)O
scaled lipid accumulation score [2]: ≤ 0 (inactive)

C[C@H](CS)C(=O)N1CCC[C@H]1C(=O)O [Captopril]
scaled lipid accumulation score: 0.036 (inactive)
scaled lipid accumulation score [1]: ≤ 0 (inactive)
scaled lipid accumulation score (library stock concentration: 9.2 mM): ≤ -0.006 (inactive) and ≤ 0 (inactive)
scaled lipid accumulation score [2]: ≤ 0 (inactive)

CCOC(=O)[C@H](CCc1ccccc1)N[C@@H](C)C(=O)N1CCC[C@H]1C(=O)O [Enalapril]
scaled lipid accumulation score (library stock concentration: 5.3 mM): ≤ 0 (inactive)

CCOC(=O)[C@H](CCc1ccccc1)N[C@@H](C)C(=O)N1CCC[C@H]1C(=O)O [Enalapril Maleate]
scaled lipid accumulation score [1]: 0.026 (inactive)
scaled lipid accumulation score [2]: ≤ 0 (inactive)

C[C@H](CS)C(=O)N1CCC[C@H]1C(=O)O
scaled lipid accumulation score [2]: ≤ 0 (inactive)

O=C(O)/C(=C\c1c(C(=O)O)[nH]c2cc(Cl)cc(Cl)c12)c1ccccc1
scaled lipid accumulation score [2]: 0.017 (inactive)

N[C@H](C(=O)O)[C@H](Cc1ccccc1)C(=O)O [L-Beta-threo-benzyl-aspartate]
scaled lipid accumulation score [2]: ≤ 0 (inactive)

CC(C)NC[C@H](O)COc1cccc2ccccc12 [(S)-(-)-Propranolol hydrochloride]
scaled lipid accumulation score [2]: 0.518 (inactive)

CC(C)NC[C@H](O)COc1cccc2ccccc12 [(S)-Propranolol hydrochloride]
scaled lipid accumulation score [2]: 0.445 (inactive)

CC(C)NC[C@@H](O)COc1cccc2ccccc12 [(R)-(+)-Propranolol hydrochloride]
scaled lipid accumulation score [2]: 0.656 (inactive)

CC(C)NCC(O)COc1cccc2ccccc12 (stereo not given)
scaled lipid accumulation score [2]: 0.847 (inactive)

CC(C)NC[C@H](O)COc1cccc2ccccc12.Cl
scaled lipid accumulation score (library stock concentration: 16.9 mM): 1.02 (active)

CC(C)NC[C@@H](O)COc1cccc2ccccc12 [Dexpropranolol hydrochloride]
scaled lipid accumulation score [8]: 0.521 (inactive)
scaled lipid accumulation score [2]: ≤ 0 (inactive)

CC(C)NCC(O)COc1cccc2ccccc12 (stereo not given) [Propranolol HCl]
scaled lipid accumulation score [1]: ≤ 0 (inactive)
scaled lipid accumulation score [2]: 0.555 (inactive)

CC(C)NC[C@H](O)COc1cccc2ccccc12 [(S)-propranolol hydrochloride]
scaled lipid accumulation score: 0.444 (inactive)

CC(C)NCC(O)COc1cccc2ccccc12 (racemic) [Propranolol hydrochloride (+/-)]
scaled lipid accumulation score [8]: 0.363 (inactive)
scaled lipid accumulation score [2]: 0.457 (inactive)

CC(C)NCC(O)COc1cccc2ccccc12 (stereo not given) [Propranolol hydrochloride]
scaled lipid accumulation score: 0.378 (inactive)
scaled lipid accumulation score [2]: 0.74 (inactive)

CC(C)NCC(O)COc1cccc2ccccc12 (stereo not given) [Propranolol]
scaled lipid accumulation score (library stock concentration: 7.7 mM): 0.676 (inactive)

CC(C)NCC(O)COc1cccc2ccccc12.Cl (stereo not given)
scaled lipid accumulation score [2]: 0.882 (active)

CC(C)NC[C@@H](O)COc1cccc2ccccc12 [(R)-Propranolol hydrochloride]
scaled lipid accumulation score: 0.415 (inactive)

CCCOc1ccc(/C=C2/SC(=O)NC2=O)cc1 [PIM1/2 Kinase Inhibitor VI]
scaled lipid accumulation score [1]: 0.001 (inactive)

C=CCn1c(=O)n([C@@H]2O[C@H](CO)[C@@H](O)[C@H]2O)c2nc(N)[nH]c(=O)c21
scaled lipid accumulation score [2]: 0.047 (inactive)

CCCCC(C)(C)[C@H](O)/C=C/[C@@H]1[C@@H](C/C=C\CCCC(=O)O)[C@H](O)C[C@H]1O [16,16-dimethyl Prostaglandin F2.beta.]
scaled lipid accumulation score [3]: ≤ 0 (inactive)

CCCCCC=CCC=CC=CC=CC(SCC(NC(C)=O)C(=O)O)C(O)CCCC(=O)O (stereo not given) [N-Acetyl-leukotriene E4]
scaled lipid accumulation score [4]: 0.032 (inactive)

O=C(O)CCc1nc2ccccc2[nH]1
scaled lipid accumulation score [2]: 0.2 (inactive)

O=c1c2sc(-c3ccc(F)cc3)cc2ncn1Cc1nc2ccccc2[nH]1
scaled lipid accumulation score [2]: 0.756 (active)

c1ccc(N2CCN(Cc3nc4ccccc4[nH]3)CC2)nc1 [ABT 724 trihydrochloride]
scaled lipid accumulation score [2]: ≤ -0.001 (inactive)

CCCCCCCCCCCCCCCCOP(=O)([O-])OCC[N+](C)(C)C [Miltefosine]
scaled lipid accumulation score [3]: ≤ 0 (inactive)
scaled lipid accumulation score [9]: ≤ -0.006 (inactive)
scaled lipid accumulation score [2]: 0.007 (inactive)

O=C(NCc1ccccc1)c1csc(Nc2ccncn2)n1 [Thiazovivin]
scaled lipid accumulation score [1]: ≤ 0 (inactive)
scaled lipid accumulation score [2]: 0.14 (inactive)

O=C(NCc1cccc(O)c1)Nc1nc(-c2ccncc2)cs1 [listing 1 of 2 here]
scaled lipid accumulation score [1]: 0.56 (inactive)

O=C(NCc1cccc(O)c1)Nc1nc(-c2ccncc2)cs1 [listing 2 of 2 here]
scaled lipid accumulation score [2]: 1.02 (active)

Cc1nnc(C(C)C)n1C1C[C@H]2CC[C@@H](C1)N2CC[C@H](NC(=O)C1CCC(F)(F)CC1)c1ccccc1 (stereo in doubt) [Maraviroc]
scaled lipid accumulation score [1]: ≤ 0 (inactive)
scaled lipid accumulation score [2]: ≤ 0 (inactive)

COc1ccc(/C=C/c2cc(Cl)cc(Cl)c2)cc1
scaled lipid accumulation score [3]: ≤ 0 (inactive)

CCCCCCCCCCCCCCCNC(=O)C1CCCCC1 [N-Cyclohexanecarbonylpentadecylamine]
scaled lipid accumulation score [3]: ≤ 0 (inactive)

CCN(CC)CCCN(c1ccccc1)C1Cc2ccccc2C1 [Aprindine hydrochloride]
scaled lipid accumulation score [2]: 0.262 (inactive)

O=C(O)CCC/C=C\C[C@@H]1[C@@H](/C=C/[C@H](O)C2Cc3ccccc3C2)[C@@H](F)C[C@@H]1O
scaled lipid accumulation score [2]: ≤ -0.07 (inactive)

CC1(C)CC(=O)c2c(C(F)(F)F)nn(-c3ccc(C(N)=O)c(N[C@H]4CC[C@H](O)CC4)c3)c2C1
scaled lipid accumulation score [1]: 0.635 (inactive)
scaled lipid accumulation score [2]: 0.742 (inactive)

CC1(C)CC(=O)c2c(C(F)(F)F)nn(-c3ccc(C(N)=O)c(N[C@H]4CC[C@H](OC(=O)CN)CC4)c3)c2C1 [listing 1 of 2 here]
scaled lipid accumulation score [1]: 0.77 (inactive)

CC1(C)CC(=O)c2c(C(F)(F)F)nn(-c3ccc(C(N)=O)c(N[C@H]4CC[C@H](OC(=O)CN)CC4)c3)c2C1 [listing 2 of 2 here]
scaled lipid accumulation score [2]: 1.05 (active)

c1ccc(COCCCc2c[nH]cn2)cc1 [Proxyfan Oxalate]
scaled lipid accumulation score [2]: ≤ 0 (inactive)

CC(C)(S)C(N)C(=O)O (racemic)
scaled lipid accumulation score [2]: ≤ 0 (inactive)

Cc1cc(Nc2cc(N3CCN(C)CC3)nc(Sc3ccc(NC(=O)C4CC4)cc3)n2)n[nH]1
scaled lipid accumulation score [5]: 0.003 (inactive)
scaled lipid accumulation score [6]: 0.063 (inactive)
scaled lipid accumulation score [7]: 0.248 (inactive)
scaled lipid accumulation score [2]: 0.47 (inactive)

Cc1cc(Nc2cc(N3CCN(C)CC3)nc(C=Cc3ccccc3)n2)n[nH]1
scaled lipid accumulation score [1]: 1.06 (active)

Cc1cc(Nc2cc(N3CCN(C)CC3)nc(Sc3ccc(NC(=O)C4CC4)cc3)n2)n[nH]1 [Tozasertib (VX-680, MK-0457) (0.4 mM)]
scaled lipid accumulation score [6]: ≤ -0.005 (inactive)

Cc1cc(Nc2cc(N3CCN(C)CC3)nc(/C=C/c3ccccc3)n2)n[nH]1
scaled lipid accumulation score [2]: 0.603 (inactive)

Cc1cc(Nc2cc(N3CCN(C)CC3)nc(Sc3ccc(NC(=O)C4CC4)cc3)n2)n[nH]1 [Tozasertib (VX-680, MK-0457) (2 mM)]
scaled lipid accumulation score [7]: ≤ -0.005 (inactive)

Cc1cc(Nc2cc(N3CCN(C)CC3)nc(Sc3ccc(NC(=O)C4CC4)cc3)n2)n[nH]1 [VX-680 (Tozasertib, MK-0457)]
scaled lipid accumulation score [1]: 0.193 (inactive)
scaled lipid accumulation score [2]: 0.038 (inactive)

Cc1cc(Nc2cc(N3CCN(C)CC3)nc(Sc3ccc(NC(=O)C4CC4)cc3)n2)n[nH]1 [Tozasertib (VX-680, MK-0457) (10 mM)]
scaled lipid accumulation score [2]: 0.456 (inactive)

Cn1cc(-c2cnn3c(N)c(Br)c([C@@H]4CCCNC4)nc23)cn1
scaled lipid accumulation score [1]: ≤ 0 (inactive)
scaled lipid accumulation score [2]: 0.521 (inactive)

CCCCCCCCCCCCCCCC(=O)N[C@H](CN1CCOCC1)[C@H](O)c1ccccc1 (racemic)
scaled lipid accumulation score [3]: ≤ -0.021 (inactive)

CCCCC[C@H](O)/C=C/[C@H]1[C@H](O)CC(=O)[C@@H]1CCCCCCCO [Prostaglandin E1 Alcohol]
scaled lipid accumulation score [3]: 0.129 (inactive)

O=C1C(c2ccccc2)N(c2ccc(Br)cc2)C(=O)N1c1ccc(Br)cc1 (stereo not given)
scaled lipid accumulation score [3]: ≤ 0 (inactive)

CC[C@H](C)C(=O)O[C@H]1C[C@H](O)C=C2C=C[C@H](C)[C@H](CC[C@@H]3C[C@@H](O)CC(=O)O3)[C@H]21 [Pravastatin lactone]
scaled lipid accumulation score [9]: ≤ 0 (inactive)
